# Experimental data as given in PubChem BioAssay (NCI).
# About 79,000 compounds went through this panel and 15% of them were active in at least one assay; those are over-represented in the sample as a whole. Activity calls are given as the source filed them. No stated cut-off is given here; in the data, active means growth inhibition above about 70%; inactive means the rest. Where a SMILES comes first, the peptide text is derived from it. The star is where a group is joined. Trt = c1ccc(C(c2ccccc2)(c2ccccc2)*)cc1; OtBu = CC(C)(C)O*
# Experiment: NCI Yeast Anticancer Drug Screen. Data for the rad50 strain (AID 155);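 further: 0% = growth of vehicle-only cultures of the same strain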
# Details: S. cerevisiae rad50 strain growth inhibition; at 50.0 µM (retest, dose inferred, filed as 5.0); hits give high values
# How it was run: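 Growth of the mutant yeast was measured after compound exposure and referenced to vehicle-treated cultures.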
row,Structure (SMILES),growth inhibition
1,CCOC(=O)C(=N\Nc1cccc(C)c1C)/C(C)=N\NC(N)=S,35% (inactive)
2,CCN(CC)CCNc1ccc(C)c2oc3ccc(O)cc3c(=O)c12,96% (active)
3,O=C1C(C=NC(=S)c2ccccc2)=C(O)c2ccccc21,72% (active)
4,CCOC(=O)Cc1csc(/N=C\c2c(O)c3ccccc3oc2=O)n1,38% (inactive)
5,CC(C)(CCCCC(C)(C)NCC1COc2ccccc2O1)NCC1COc2ccccc2O1 (stereo not drawn),73% (active)
6,O=C1OC(c2ccc(O)cc2)=C(c2ccccc2)C1c1ccccc1 (stereo not drawn),36% (inactive)
7,O=C(c1ccccc1)C(Br)CCCC(Br)C(=O)c1ccccc1 (stereo not drawn),64% (inactive)
8,CCC(c1ccc(O)cc1)C(O)(CC)c1ccc(O)cc1 (stereo not drawn),-9% (inactive)
9,Cn1cnc2[nH]c(Cl)nc(=S)c21,2% (inactive)
10,O=C(NCCN1CCCC1)c1cn2c(ccc3sc4ccccc4c(=O)c32)n1,89% (active)
11,CC(C)(C)OC(=O)CNC(=O)C(Cc1ccccc1)NC(=O)C(N)CSC(c1ccccc1)(c1ccccc1)c1ccccc1 (stereo not drawn) (H-Cys(Trt)-Phe-Gly-OtBu; configuration not given here),16% (inactive)
12,C/C(=N/NC(N)=S)C(CN(C)C)C(C1=C(O)c2ccccc2OC1)c1ccccc1 (stereo not drawn),8% (inactive)
13,O=C(CC(=O)c1ccccc1)CC(=O)c1ccccc1Br,94% (active)
14,O=C1OC2(c3ccccc31)c1cc(I)c(O)c(I)c1Oc1c2cc(I)c(O)c1I,99% (active)
15,Nc1cc(Cl)c2c(c1)Cc1ccccc1-2,96% (active)
16,C1=Cc2ccccc2/C1=C/c1ccccc1,93% (active)
17,Cc1ccc(C2=CC(=O)/C(=C\C(=O)c3ccc(Cl)cc3)O2)cc1,31% (inactive)
18,CC1(c2ccc(S(=O)(=O)c3ccccc3)cc2)OC(=O)C=CC1=O (stereo not drawn),100% (active)
19,CCCc1cc(-c2ccc(O)c(CCC)c2)ccc1O,99% (active)
20,CCOC(=O)N1c2ccc3ccccc3c2C=CC1C#N (stereo not drawn),6% (inactive)

row,Structure (SMILES),growth inhibition
1,N#CNc1nc(N)c(-c2ccc(Cl)cc2)c(C(=O)Nc2ccc(Cl)c(Cl)c2)n1,1% (inactive)
2,O=c1c(Cl)c(Cl)oc(Cl)c1Cl,98% (active)
3,O=c1nc(-c2ccccc2)cc(-c2ccccc2O)[nH]1,93% (active)
4,O=C(Cc1nc2ccccc2s1)C(=O)Nc1ccc(Cl)cc1,4% (inactive)
5,c1ccc(OCC2c3ccccc3Nc3ccccc32)cc1,97% (active)
6,CCN(C(=O)C(F)(F)F)c1ccc2c(c1)C(=O)c1ccccc1-2,34% (inactive)
7,Cc1cc2oc3c(ccc(=O)n3C)c(=O)c2c(C)c1Cl,38% (inactive)
8,O=C(CC(O)(C(F)(F)F)C(F)(F)F)C(c1ccccc1)C(O)(C(F)(F)F)C(F)(F)F (stereo not drawn),82% (active)
9,O=S(=O)(Sc1ccccc1)C(c1ccccc1)c1ccccc1,72% (active)
10,COc1ccc2c3c(ccc2c1)NC(C(=O)O)CC3 (stereo not drawn),82% (active)
11,N#CSc1ccc2nc(NCO)sc2c1,97% (active)
12,CC(CN(C)C)C(=O)c1cn(C)c2ccccc12 (stereo not drawn),3% (inactive)
13,Cc1cc(Cl)nc2ccc(Cc3ccc4nc(Cl)cc(C)c4c3)cc12,27% (inactive)
14,COc1ccc2c(c1)CN([C@@H](C)[C@H]1CC[C@H]3[C@@H]4CC[C@H]5C[C@@H](O)CC[C@]5(C)[C@H]4CC[C@]13C)CO2,99% (active)
15,FC(F)(F)c1nc(Cl)nc2nc[nH]c12,-9% (inactive)
16,CC(C)C1COC(c2ccc3ccccc3c2-c2c(O[Si](C)(C)C(C)(C)C)ccc3ccccc23)=N1 (stereo not drawn),20% (inactive)
17,COc1cc2c(c(C3C(=O)N(C)c4ccc(Br)cc43)c1OC)OCO2 (stereo not drawn),3% (inactive)
18,c1ccc2c3[nH]c(c2c1)=Nc1ccc(cc1)-c1nc2ccc(cc2o1)N=c1[nH]c(c2ccccc12)=Nc1ccc2nc(oc2c1)-c1ccc(cc1)N=3,94% (active)
19,c1ccc2nc3ccccc3nc2c1,64% (inactive)

# Same assay, conditions: S. cerevisiae rad50 strain growth inhibition; at 50.0 µM; hits give high values
row,Structure (SMILES),growth inhibition
1,CCOC(=O)C(=N\Nc1cccc(C)c1C)/C(C)=N\NC(N)=S,70.2% (active)
2,CCN(CC)CCNc1ccc(C)c2oc3ccc(O)cc3c(=O)c12,99% (active)
3,O=C1C(C=NC(=S)c2ccccc2)=C(O)c2ccccc21,-13.8% (inactive)
4,CCOC(=O)Cc1csc(/N=C\c2c(O)c3ccccc3oc2=O)n1,-4.35% (inactive)
5,CC(C)(CCCCC(C)(C)NCC1COc2ccccc2O1)NCC1COc2ccccc2O1 (stereo not drawn),94.6% (active)
6,O=C1OC(c2ccc(O)cc2)=C(c2ccccc2)C1c1ccccc1 (stereo not drawn),99.4% (active)
7,O=C(c1ccccc1)C(Br)CCCC(Br)C(=O)c1ccccc1 (stereo not drawn),97% (active)
8,CCC(c1ccc(O)cc1)C(O)(CC)c1ccc(O)cc1 (stereo not drawn),46.4% (inactive)
9,Cn1cnc2[nH]c(Cl)nc(=S)c21,1.05% (inactive)
10,O=C(NCCN1CCCC1)c1cn2c(ccc3sc4ccccc4c(=O)c32)n1,66% (inactive)
11,CC(C)(C)OC(=O)CNC(=O)C(Cc1ccccc1)NC(=O)C(N)CSC(c1ccccc1)(c1ccccc1)c1ccccc1 (stereo not drawn) (H-Cys(Trt)-Phe-Gly-OtBu; configuration not given here),59.2% (inactive)
12,C/C(=N/NC(N)=S)C(CN(C)C)C(C1=C(O)c2ccccc2OC1)c1ccccc1 (stereo not drawn),68% (inactive)
13,O=C(CC(=O)c1ccccc1)CC(=O)c1ccccc1Br,71.1% (active)
14,O=C1OC2(c3ccccc31)c1cc(I)c(O)c(I)c1Oc1c2cc(I)c(O)c1I,98.5% (active)
15,Nc1cc(Cl)c2c(c1)Cc1ccccc1-2,76.8% (active)
16,C1=Cc2ccccc2/C1=C/c1ccccc1,86.3% (active)
17,Cc1ccc(C2=CC(=O)/C(=C\C(=O)c3ccc(Cl)cc3)O2)cc1,74.9% (active)
18,CC1(c2ccc(S(=O)(=O)c3ccccc3)cc2)OC(=O)C=CC1=O (stereo not drawn),99.2% (active)
19,CCCc1cc(-c2ccc(O)c(CCC)c2)ccc1O,99.6% (active)
20,CCOC(=O)N1c2ccc3ccccc3c2C=CC1C#N (stereo not drawn),96.5% (active)

row,Structure (SMILES),growth inhibition
1,N#CNc1nc(N)c(-c2ccc(Cl)cc2)c(C(=O)Nc2ccc(Cl)c(Cl)c2)n1,-5.15% (inactive)
2,O=c1c(Cl)c(Cl)oc(Cl)c1Cl,79.2% (active)
3,O=c1nc(-c2ccccc2)cc(-c2ccccc2O)[nH]1,44.1% (inactive)
4,O=C(Cc1nc2ccccc2s1)C(=O)Nc1ccc(Cl)cc1,8% (inactive)
5,c1ccc(OCC2c3ccccc3Nc3ccccc32)cc1,71.9% (active)
6,CCN(C(=O)C(F)(F)F)c1ccc2c(c1)C(=O)c1ccccc1-2,26.1% (inactive)
7,Cc1cc2oc3c(ccc(=O)n3C)c(=O)c2c(C)c1Cl,53.7% (inactive)
8,O=C(CC(O)(C(F)(F)F)C(F)(F)F)C(c1ccccc1)C(O)(C(F)(F)F)C(F)(F)F (stereo not drawn),71.8% (active)
9,O=S(=O)(Sc1ccccc1)C(c1ccccc1)c1ccccc1,-21.6% (inactive)
10,COc1ccc2c3c(ccc2c1)NC(C(=O)O)CC3 (stereo not drawn),60.5% (inactive)
11,N#CSc1ccc2nc(NCO)sc2c1,98.9% (active)
12,CC(CN(C)C)C(=O)c1cn(C)c2ccccc12 (stereo not drawn),9% (inactive)
13,Cc1cc(Cl)nc2ccc(Cc3ccc4nc(Cl)cc(C)c4c3)cc12,15.1% (inactive)
14,COc1ccc2c(c1)CN([C@@H](C)[C@H]1CC[C@H]3[C@@H]4CC[C@H]5C[C@@H](O)CC[C@]5(C)[C@H]4CC[C@]13C)CO2,99% (active)
15,FC(F)(F)c1nc(Cl)nc2nc[nH]c12,26.4% (inactive)
16,CC(C)C1COC(c2ccc3ccccc3c2-c2c(O[Si](C)(C)C(C)(C)C)ccc3ccccc23)=N1 (stereo not drawn),93.2% (active)
17,COc1cc2c(c(C3C(=O)N(C)c4ccc(Br)cc43)c1OC)OCO2 (stereo not drawn),4.3% (inactive)
18,c1ccc2c3[nH]c(c2c1)=Nc1ccc(cc1)-c1nc2ccc(cc2o1)N=c1[nH]c(c2ccccc12)=Nc1ccc2nc(oc2c1)-c1ccc(cc1)N=3,78.2% (active)
19,c1ccc2nc3ccccc3nc2c1,77.5% (active)
